Assay results from ChEMBL document CHEMBL1157539, “Thousands of chemical starting points for antimalarial lead identification” (Nature, 2010).

Columns and labels:
Format in all cases: functional
Plasmodium falciparum [1] = experiment: GSK_TCMDC: Inhibition of Plasmodium falciparum 3D7 in whole red blood cells, using parasite LDH activity as an index of growth. Test compounds present at 2uM
Plasmodium falciparum [2] = experiment: GSK_TCMDC: Inhibition of Plasmodium falciparum Dd2 in whole red blood cells, using parasite LDH activity as an index of growth. Test compounds present at 2uM
HepG2 = experiment: GSK_TCMDC: Percent inhibition of human HepG2 cell line. Test compounds present at 10uM.

| Compound | Inhibition (Plasmodium falciparum [1]) | Inhibition (Plasmodium falciparum [2]) | Inhibition (HepG2) |
| --- | --- | --- | --- |
| Cc1ccc(CNC(=O)[C@H](Cc2ccccc2)Nc2cc(C)nc(NCC3CCCCC3)n2)cc1.O=C(O)C(F)(F)F | 100% | 89% | 0% |
| Cl.Nc1cccc(C=CC(=O)N=c2cc[nH]c3ccccc23)c1 | 98% | 60% | 7% |
| O=C(O)C(F)(F)F.OCC1CCCCN1Cc1cccc(-c2cccc(-c3nc4ccccc4[nH]3)c2)c1 (centres undefined) | 95% | 4% | 24% |
| Cc1cccc(-c2ccc(NC(=O)C3CCN(Cc4cccc(O)c4)CC3)cc2)c1 | 92% | 64% | 21% |
| O=C(/C=C/c1ccc(Cl)c(Cl)c1)NCCCCCN1CC[C@H](NC(=O)Nc2ccc(Oc3ccccc3)cc2)C1 | 100% | 14% | 47% |
| COc1cc(CNCCC(C)C)ccc1OCc1cccc(COc2ccc(CNCCC(C)C)cc2OC)c1.Cl | 99% | 20% | 97% |
| CCOC(=O)C(CO)NC(=O)c1ccc([N+](=O)[O-])o1 (centres undefined) | 96% | 2% | 0% |
| Cc1ccc(Nc2nc(N/N=C/c3cccc(O)c3)nc(Nc3ccc([N+](=O)[O-])cc3)n2)cc1C | 100% | 69% | 0% |
| CN(C)c1ccc(C=Cc2nc(=O)c3ccccc3o2)cc1 | 96% | 97% | 6% |
| CC(C)(C)c1ccc2[nH]c(-c3ccc(/C=C/C(=O)NCc4cccc(C(F)(F)F)c4)cc3)nc2c1 | 93% | 11% | 31% |
| COc1ccc2nccc([C@@H](O)CN3CCC(NC(=O)/C=C/c4ccc5cc(C)[nH]c5c4)CC3)c2c1 | 97% | 93% | 7% |
| CC(C)(C)c1cc(NC(=O)c2ccc(Cl)c([N+](=O)[O-])c2)cc(C(C)(C)C)c1 | 93% | 7% | 0% |
| COc1ccc2c(NN=Cc3cccc(F)c3)ccnc2c1 | 100% | 95% | 49% |
| Cn1cncc1C(=O)Nc1ccc(-c2cccc(-c3nc4cc(C(F)(F)F)ccc4[nH]3)c2)cc1 | 100% | 3% | 34% |
| O=C(Nc1ccccc1)OCCOc1ccc(CC2SC(=O)NC2=O)cc1 (centres undefined) | 100% | 0% | 1% |
| Cc1ccc2nc3c(cc(C(=O)NCc4ccccc4)c(=N)n3CCCn3ccnc3)c(=O)n2c1 | 93% | 0% | 10% |
| COCc1cc(C)nc2sc(C(=O)Nc3cc(C(C)(C)C)ccc3O)c(N)c12 | 85% | 57% | 0% |
| CC(CN1CCN(C)CC1)C(=O)Nc1ccc(-c2ccc(-c3nc4cc(F)ccc4[nH]3)cc2)cc1 (centres undefined) | 100% | 87% | 19% |
| O=C(NC12CC3CC(CC(C3)C1)C2)C(=O)c1c[nH]c2ccccc12 | 97% | 2% | 16% |
| Cc1cccn2c(=O)c3cc(C(=O)NC(C)c4ccccc4)c(=N)n(CCc4ccccc4)c3nc12 (centres undefined) | 100% | 82% | 5% |
| Cc1ccc2oc3cc(-c4nnn[nH]4)ccc3c(=O)c2c1 | 97% | 96% | 2% |

| Compound | Inhibition (Plasmodium falciparum [1]) | Inhibition (Plasmodium falciparum [2]) | Inhibition (HepG2) |
| --- | --- | --- | --- |
| Oc1ccc(OCc2ccccn2)cc1 | 98% | 0% | 5% |
| CC(C)(C)c1ccc(NC(=O)N[C@@H]2CCN(c3ccnc4ccccc34)C2)cc1.Cl | 100% | 96% | 23% |
| CN1CCN(c2cc(NC(=O)c3ccc(-c4ccc(C#N)cc4)cc3)ccc2Cl)CC1 | 100% | 94% | 29% |
| Cc1[nH]c(C)c(Cc2ccc(Oc3ccc(OC(F)(F)F)cc3)cc2)c(=O)c1Br | 96% | 87% | 29% |
| Br.CN(CCON1C(=N)N=C(N)NC1(C)C)c1ccccc1 | 97% | 93% | 64% |
| CCN1CCN(Cc2ccc3nc(-c4cc(C)n(Cc5cc(Cl)ccc5OCc5ccccc5)n4)[nH]c3c2)CC1.Cl | 100% | 97% | 11% |
| COc1ccc2nccc([C@@H](O)CN3CCC(NCC4COc5ccccc5O4)CC3)c2c1.O=C(O)C(=O)O (some centres undefined) | 98% | 94% | 17% |
| CN(C)CCN(Cc1ccccc1-c1ccc(CNCCc2ccccc2)cc1)C(=O)c1ccccc1.O=C(O)C(F)(F)F | 95% | 97% | 81% |
| COc1c(C2=CCN(CCCCNC(=O)c3ccc(-c4ccc(C#N)cc4)cc3)CC2)c(C)cc2c1C(C)(C)CCC2(C)C | 92% | 88% | 18% |
| CN(C)CCN(Cc1ccccc1)c1ccc([N+](=O)[O-])cc1C(F)(F)F.O=C(O)C(F)(F)F | 96% | 89% | 40% |
| Nc1nc(N)c2c(ccc3c2ccn3Cc2ccc(OCc3ccccc3)cc2)n1 | 98% | 1% | 5% |
| Nc1ncc(OC2CCCCC2)c(N)n1 | 94% | 0% | 0% |
| COc1ccc(CCNCCCCCCNCCc2ccc(-c3ccccc3)cc2)cc1OC.Cl | 99% | 35% | 100% |
| CCOc1cc(Cc2cnc(N)nc2N)cc(OCC)c1O | 89% | 0% | 6% |
| Br.CCc1ccccc1OCCCON1C(=N)N=C(N)NC1(C)C | 95% | 97% | 77% |
| CC1CCN(CC[C@H]2CCCN2S(=O)(=O)c2cccc(NC(=O)Nc3ccc(C(F)(F)F)cc3)c2)CC1 | 100% | 41% | 12% |
| Cc1ccc(O)c(-c2cc(C(=O)Nc3ccc(S(=O)(=O)N4CCCCCC4)cc3)[nH]n2)c1 | 100% | 80% | 25% |
| CN1Cc2cc(NC(=O)/C=C/c3ccccc3Cl)ccc2C(C)(C)C1.Cl | 99% | 96% | 12% |
| CCOc1c(CNCCCCCCNCc2ccc3ccccc3c2OCC)ccc2ccccc12.CS(=O)(=O)O | 99% | 78% | 100% |
| Cl.Ic1cc(CNC2CCCCC2)ccc1OCc1cccc(COc2ccc(CNC3CCCCC3)cc2I)c1 | 93% | 34% | 0% |
| CCC(C)CN1CCN(c2cc(NC(=O)c3cccs3)ccn2)C(C)C1.O=C(O)C(F)(F)F (centres undefined) | 88% | 72% | 5% |

| Compound | Inhibition (Plasmodium falciparum [1]) | Inhibition (Plasmodium falciparum [2]) | Inhibition (HepG2) |
| --- | --- | --- | --- |
| CS(=O)(=O)c1ccccc1CNC(=O)c1ccc(-c2cccc(-c3nc4cc(C(F)(F)F)ccc4[nH]3)c2)cc1 | 91% | 4% | 36% |
| CCOC(=O)C1=C(C)NC2=C(C(=O)CC(C)(C)C2)C1c1ccc(Br)cc1 (centres undefined) | 90% | 66% | 0% |
| O=C(Nc1cccc(-c2cccc(-c3nc4cc(F)ccc4[nH]3)c2)c1)c1ccoc1 | 98% | 35% | 36% |
| CN1CCCC1CCNCc1cccc(-c2cnc(N3CCCC(C)(C)C3)nc2)c1 (centres undefined) | 98% | 95% | 99% |
| Fc1ccc2[nH]c(-c3cccc(-c4cccc(CNCCN5CCNCC5)c4)c3)nc2c1.O=C(O)C(F)(F)F | 94% | 4% | 18% |
| C[C@@H](Oc1cc(-n2cnc3ccc(OCC4CCN(S(C)(=O)=O)CC4)cc32)sc1C(N)=O)c1ccccc1C(F)(F)F | 84% | 50% | 31% |
| O=C(NCCCCN1CCN(c2cccc3c2OCCO3)CC1)c1ccc(NC(=O)c2cc(Cl)cc(Cl)c2)cc1 | 100% | 89% | 21% |
| CCNc1cc(C(=O)N[C@@H](Cc2ccccc2)[C@H](O)CNCc2cc(C#N)ccc2OC)cc(N2CCCC2=O)c1.O=C(O)C(F)(F)F | 85% | 51% | 0% |
| CN(C)c1ccc(CN2CCC(NC(=O)c3ccc(-c4ccc(N(C)C)cc4)s3)CC2)cc1.O=C(O)C(F)(F)F | 93% | 21% | 24% |
| COc1ccc2nc(C)cc(N/N=C/c3ccccc3[N+](=O)[O-])c2c1 | 100% | 99% | 2% |
| Cc1cccc2c1NC(=O)/C2=N/NC(=S)N(C)C | 96% | 59% | 48% |
| Cc1cc(N[C@@H](Cc2ccccc2)C(=O)NCCc2ccccc2)nc(NCc2ccccc2C)n1.O=C(O)C(F)(F)F | 99% | 85% | 37% |
| Cc1noc(C)c1-c1ccc(C(=C2CCCCCCC2)c2ccc(O)cc2)cc1 | 83% | 48% | 0% |
| CCN(CCCN1CCCCC1)c1cc(C)nc(Nc2ccc(C)c(F)c2)n1.O=C(O)C(F)(F)F | 100% | 92% | 20% |
| CN(C)c1ccc(CN2CCC(CNC(=O)c3cc(-c4cccc(F)c4)cs3)C2)cc1.O=C(O)C(F)(F)F (centres undefined) | 96% | 13% | 48% |
| COc1ccc(O)c(C(=O)NCCc2ccc(OC)c(-c3ccc(C(C)(C)C)cc3)c2)c1 | 88% | 91% | 11% |
| Cl.N=C(N)NN=Cc1c2ccccc2c(Cl)c2cc(Cl)ccc12 | 97% | 28% | 26% |
| O=C(/C=C/c1ccc(Cl)c(Cl)c1)NC1CCC(CN2CCC(Cc3cc4ccccc4[nH]3)CC2)CC1 (centres undefined) | 100% | 74% | 99% |
| Cc1cccc2nc(-c3ccc(-c4ccc(CN5CCN(CC6CCCN(C)C6)CC5)cc4)cc3)[nH]c12.O=C(O)C(F)(F)F (centres undefined) | 100% | 99% | 91% |
| Cc1nc2nc(N)nc(N)c2c(C)c1Cc1ccc(C#N)cc1.Cl | 96% | 4% | 69% |
| O=C(CCN1CCCCC1)Nc1ccc(Nc2nccc(NCC(O)c3ccccc3)n2)cc1 (centres undefined) | 100% | 60% | 18% |
